# Laboratory results: PubChem BioAssay (NCATS)
# Results filed as inconclusive are left out. Active and inactive are the calls of the source. Unless noted, calls follow the shape of the full dose curve.
# Assays:
# [1] = qHTS drug screen for cell cycle checkpoint inhibitors in PARPi-resistant BRCA-mutant ovarian cancer cell lines. (AID 1963452); conditions: PEO1/OlaR viability, CellTiter-Glo luminescence, 96 h, stronger effect = lower value
# Method in brief: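 PEO1, PEO4 and PEO1/OlaR ovarian cancer cells, 600 per well, exposed 96 h at 37C to a dilution series. Viability read by CellTiter-Glo luminescence, normalized to DMSO and empty wells; activity summarized as Z-AUC.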
# [2] = target: Cytochrome P450 2C9 (Homo sapiens) (UniProt P11712); assay: qHTS for inhibitors of CYP2C9 against the NCATS DSHEA and TCM libraries (AID 1919973; active = well fitted curve in the direction sought with a large enough effect; an effect the other way counts as inactive or inconclusive;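 also: luminogenic pro-luciferin CYP2C9 substrate turned into luciferin with NADPH regeneration; % is scaled to controls: 0 for no effect and ±100 for the full control effect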); conditions: recombinant CYP2C9 enzyme activity, luminescence; series mostly up to 34.1 µM
# Chain of Cytochrome P450 2C9 (Homo sapiens) (P11712 whole entry, looked up, canonical isoform): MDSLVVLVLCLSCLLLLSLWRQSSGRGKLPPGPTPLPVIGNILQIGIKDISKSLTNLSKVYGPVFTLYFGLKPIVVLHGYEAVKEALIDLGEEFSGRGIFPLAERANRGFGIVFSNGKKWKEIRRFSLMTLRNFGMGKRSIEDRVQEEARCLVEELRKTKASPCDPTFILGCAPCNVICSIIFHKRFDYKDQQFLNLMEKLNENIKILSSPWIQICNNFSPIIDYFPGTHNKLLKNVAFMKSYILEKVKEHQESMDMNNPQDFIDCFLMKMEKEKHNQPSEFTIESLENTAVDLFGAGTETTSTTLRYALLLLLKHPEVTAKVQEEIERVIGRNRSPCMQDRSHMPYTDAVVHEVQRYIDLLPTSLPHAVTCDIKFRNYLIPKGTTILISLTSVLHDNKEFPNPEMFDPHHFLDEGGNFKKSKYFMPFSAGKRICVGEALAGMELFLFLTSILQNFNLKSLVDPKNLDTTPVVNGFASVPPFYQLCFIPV
# Method in brief: (§1)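 Read-out is luminescence after P450-Glo detection (30 min, RT). Before that: 15 min compound–enzyme preincubation, then 30-45 min reaction with 1x NADPH regeneration solution, substrate concentration isoform-specific.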
# [3] = target: Cytochrome P450 2C19 (Homo sapiens) (UniProt P33261); assay: qHTS for inhibitors of CYP2C19 against the NCATS DSHEA and TCM libraries (AID 1919974; active = well fitted curve in the direction sought with a large enough effect; an effect the other way counts as inactive or inconclusive;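 also: luminescence from luciferin released by CYP2C19 oxidation of a pro-luciferin substrate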; also: potency is read from the fitted curve at half-maximal effect); conditions: CYP2C19 enzyme inhibition, luminescence qHTS; series mostly up to 34.1 µM
# Chain of Cytochrome P450 2C19 (Homo sapiens) (P33261 whole entry, looked up): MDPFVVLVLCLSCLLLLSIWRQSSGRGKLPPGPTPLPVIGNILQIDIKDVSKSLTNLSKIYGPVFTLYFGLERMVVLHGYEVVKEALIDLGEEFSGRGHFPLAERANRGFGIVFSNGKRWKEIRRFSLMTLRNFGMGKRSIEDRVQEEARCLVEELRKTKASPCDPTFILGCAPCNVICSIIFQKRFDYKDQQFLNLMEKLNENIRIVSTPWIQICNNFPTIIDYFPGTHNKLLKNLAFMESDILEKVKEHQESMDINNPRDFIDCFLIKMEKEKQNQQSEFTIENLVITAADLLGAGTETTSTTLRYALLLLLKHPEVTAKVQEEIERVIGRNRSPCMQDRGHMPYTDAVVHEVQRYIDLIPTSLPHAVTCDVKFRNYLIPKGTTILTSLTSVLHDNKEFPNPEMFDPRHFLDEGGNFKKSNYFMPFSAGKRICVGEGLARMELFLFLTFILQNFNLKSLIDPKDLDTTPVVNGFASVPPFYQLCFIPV
# Method in brief: as §1
# [4] = KB-3-1 P-gp reporter qHTS against the NCATS DSHEA and TCM libraries (AID 1919975; active = well fitted curve in the direction sought with a large enough effect; an effect the other way counts as inactive or inconclusive; also: 0% is about no effect); conditions: KB-3-1 parental cells, CellTiter-Glo luminescence viability, 72 h; series mostly up to 26.1 µM
# Method in brief: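 72 h exposure of KB-3-1 cells (DMEM, 10% FBS) to DSHEA/TCM samples, concentration-response; cell viability measured as CellTiter-Glo luminescence after 30 min at room temperature.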
# [5] = target: Cytochrome P450 1A2 (Homo sapiens) (UniProt P05177); assay: qHTS for inhibitors of CYPIA2 against the NCATS DSHEA and TCM libraries (AID 1919976; active = well fitted curve in the direction sought with a large enough effect; an effect the other way counts as inactive or inconclusive; also: potency is read from the fitted curve at half-maximal effect); conditions: recombinant CYP1A2 enzyme activity, luminescence; series mostly up to 37 µM
# Chain of Cytochrome P450 1A2 (Homo sapiens) (P05177 whole entry, looked up): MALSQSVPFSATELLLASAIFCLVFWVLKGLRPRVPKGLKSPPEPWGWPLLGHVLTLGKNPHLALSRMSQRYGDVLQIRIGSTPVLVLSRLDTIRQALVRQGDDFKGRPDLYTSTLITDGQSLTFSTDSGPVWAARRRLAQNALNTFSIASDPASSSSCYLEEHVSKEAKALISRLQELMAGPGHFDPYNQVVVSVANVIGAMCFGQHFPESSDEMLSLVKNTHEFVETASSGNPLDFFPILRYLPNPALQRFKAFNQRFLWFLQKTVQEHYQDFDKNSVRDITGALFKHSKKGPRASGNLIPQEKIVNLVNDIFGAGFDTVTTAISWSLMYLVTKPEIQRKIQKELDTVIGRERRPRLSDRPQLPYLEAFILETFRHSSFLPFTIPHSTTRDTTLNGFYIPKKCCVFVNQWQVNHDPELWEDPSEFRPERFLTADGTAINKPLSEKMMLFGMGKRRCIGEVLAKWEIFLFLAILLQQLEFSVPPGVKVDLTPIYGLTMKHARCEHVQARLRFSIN
# Method in brief: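 CYP1A2 + luciferin substrate, 100 mM KPO4-type buffer; cmpd 15 min RT; 1x NADPH regen, 30-45 min RT dark; detection reagent 30 min RT; luminescence. Minus-enzyme wells as background; furafylline intraplate control.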
# [6] = qHTS Counterscreen for compound interference against the NCATS DSHEA and TCM libraries (AID 1919978; active = well fitted curve in the direction sought with a large enough effect; an effect the other way counts as inactive or inconclusive; also: % of control where 0% means no effect); conditions: firefly luciferase detection reagent interference, luminescence
# Method in brief: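 Read-out is luminescence after 30 min at RT with luciferin detection reagent. Before that, compounds (19.5 nM to 39.8 uM final) sat 15 min at RT with 1 uM D-luciferin or 100 mM potassium phosphate buffer. PTC124 served as intraplate control.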
# [7] = Dual reporter qHTS for agonist of Pregnane X Receptor (hPXR) against the NCATS DSHEA and TCM libraries: Fluorescence readout (AID 1920058; active = well fitted curve in the direction sought with a large enough effect; an effect the other way counts as inactive or inconclusive; also: 0% is about no effect); conditions: PXR dual reporter cells; series mostly up to 40 µM
# Method in brief: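 HepG2 hPXR-Luc, 2000 cells/well, 5 h attach; cpds ~24 h, 37 °C/5% CO2; CellTiter-Fluor 1 h; fluor. Ex/Em 405/540 nm = viability.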
# [8] = target: Nuclear receptor subfamily 1 group I member 2 (Homo sapiens) (UniProt O75469); assay: Dual reporter qHTS for agonist of Pregnane X Receptor (hPXR) against the NCATS DSHEA and TCM libraries: Luminescence readout (AID 1920059; active = well fitted curve in the direction sought with a large enough effect; an effect the other way counts as inactive or inconclusive; also: 0% is about no effect); conditions: hPXR dual reporter cells, luciferase luminescence agonist; series mostly up to 40 µM
# Chain of Nuclear receptor subfamily 1 group I member 2 (Homo sapiens) (O75469 whole entry, looked up): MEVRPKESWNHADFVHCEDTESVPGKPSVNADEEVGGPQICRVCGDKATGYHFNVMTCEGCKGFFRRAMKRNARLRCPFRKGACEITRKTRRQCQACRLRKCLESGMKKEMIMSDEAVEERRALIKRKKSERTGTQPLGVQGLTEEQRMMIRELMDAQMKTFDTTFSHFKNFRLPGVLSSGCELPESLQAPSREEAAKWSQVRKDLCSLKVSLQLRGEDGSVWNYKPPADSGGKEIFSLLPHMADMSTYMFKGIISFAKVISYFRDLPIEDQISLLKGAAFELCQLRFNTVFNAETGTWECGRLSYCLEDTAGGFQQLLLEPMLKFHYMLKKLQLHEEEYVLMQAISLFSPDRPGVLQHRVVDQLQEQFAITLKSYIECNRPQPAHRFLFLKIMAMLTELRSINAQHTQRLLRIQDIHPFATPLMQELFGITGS
# Excerpt: Assay Development and Screening Technology Laboratory (ADST)
# National Center for Advancing Translational Sciences (NCATS), Rockville, MD
# National Institute of Health (NIH), Bethesda, Maryland
# Dietary Supplements and Natural Products have minor oversight of their safety and efficacy. We assembled a collection of Dietary Supplements and Natural Products (DSNP) as well as Traditional Chinese Medicinal (TCM) Plant extracts, which were screened against an in vitro panel of assays, including a liver cytochrome p450 enzyme panel, CAR/PXR signaling pathways, and P-gp transporter assays, to assess their activity. This pipeline facilitated the interrogation of Natural Product-Drug Interaction (NaPDI) through prominent metabolizing pathways. In addition, we compared the activity profiles of the DSNP/TCM substances with those of an approved drug collection. […] Overall, we highlight four significant bioactivity profiles (measured by p-values) as examples of this prediction. […] To profile potential P-gp activity, a differential cell viability was measured against two cell lines: a parental KB-3-1 human cervical adenocarcinoma cell line and the drug-resistant subline KB-8-5-11 that overexpresses P-gp. […]
# 8; Read; Fluorescence; ViewLux plate reader. […]
# 11; Read; Luminescence; ViewLux plate reader. […]
# [9] = target: Nuclear receptor subfamily 1 group I member 2 (Homo sapiens) (UniProt O75469); assay: Dual reporter qHTS for antagonist of Pregnane X Receptor (hPXR) against the NCATS DSHEA and TCM libraries: Luminescence Readout (AID 1920060; active = well fitted curve in the direction sought with a large enough effect; an effect the other way counts as inactive or inconclusive;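 also: HepG2 cells carrying hPXR luciferase reporter stimulated with rifampicin at 2 µM; 0% is about no effect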); conditions: hPXR dual reporter cells, luciferase luminescence, antagonist mode; series mostly up to 40 µM
# Method in brief: (§2)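 HepG2 hPXR-Luc, 2000 cells/well, charcoal-stripped FBS medium; 5 h attach; RIF 2 uM final; 24 h 37C/5% CO2; CellTiter-Fluor 1 h, fluor 405/540; ONE-Glo 30 min RT, lum.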
# [10] = Dual reporter qHTS for antagonist of Pregnane X Receptor (hPXR) against the NCATS DSHEA and TCM libraries: Fluorescence Readout (AID 1920061; active = well fitted curve in the direction sought with a large enough effect; an effect the other way counts as inactive or inconclusive; also: 0% is about no effect); conditions: PXR dual reporter cells, antagonist mode; series mostly up to 40 µM
# Method in brief: as §2
# [11] = measured here: PEO1 parental Z-AUC
structure (smiles),measurement,setting,value
CC(C)N(CCC(=O)c1ccc2ccccc2c1)Cc1ccccc1,Z-AUC,[1],-1.4 (inactive)
same,Z-AUC,[1]; [11],-0.867
same,Z-AUC,[1]; measured here: PEO4 Z-AUC,-0.853
C[C@H]1C[C@@H]2[C@H]([C@@H](O)C[C@@]3(C)[C@H]2CC[C@]3(O)C(=O)CO)[C@@]2(C)C=CC(=O)C=C12,Z-AUC,[1],-1.46 (inactive)
same,Z-AUC,[1]; [11],-0.672
same,Z-AUC,[1]; measured here: PEO4 Z-AUC,-1.34
C[C@H]1C[C@H]2[C@@H]3CCC4=CC(=O)C=C[C@]4(C)[C@H]3C(=O)C[C@]2(C)[C@@]1(O)C(=O)CO,Z-AUC,[1],1.47 (inactive)
same,Z-AUC,[1]; [11],0.72
same,Z-AUC,[1]; measured here: PEO4 Z-AUC,0.786
CCN(CC)CCOc1ccc(/C(=C(\Cl)c2ccccc2)c2ccccc2)cc1,Z-AUC,[1],-0.751 (inactive)
same,Z-AUC,[1]; [11],-0.39
same,Z-AUC,[1]; measured here: PEO4 Z-AUC,-0.613
CN1CCCN=C1/C=C/c1cccs1,Z-AUC,[1],0.33 (inactive)
same,Z-AUC,[1]; [11],0.491
same,Z-AUC,[1]; measured here: PEO4 Z-AUC,0.415
CC1c2ccccc2CN1NC(=O)c1ccc(Cl)c(S(N)(=O)=O)c1 (stereo unspecified),Z-AUC,[1],1.28 (inactive)
same,Z-AUC,[1]; [11],0.911
same,Z-AUC,[1]; measured here: PEO4 Z-AUC,0.911
CCC1=C[C@@H]2CN(C1)Cc1c([nH]c3ccccc13)[C@@](C(=O)OC)(c1cc3c(cc1OC)N(C)[C@H]1[C@@](O)(C(=O)OC)[C@H](OC(C)=O)[C@]4(CC)C=CCN5CC[C@]31[C@@H]54)C2,Z-AUC,[1],-1.05 (inactive)
same,Z-AUC,[1]; [11],-1.03
same,Z-AUC,[1]; measured here: PEO4 Z-AUC,-1.04
CN1CC(=O)N2[C@H](c3ccc4c(c3)OCO4)c3[nH]c4ccccc4c3C[C@@H]2C1=O,Z-AUC,[1],0.983 (inactive)
same,Z-AUC,[1]; [11],0.823
same,Z-AUC,[1]; measured here: PEO4 Z-AUC,0.783
O=C(O)CCCC[C@@H]1SC[C@@H]2NC(=O)N[C@@H]21,outcome,[2],inactive
same,Potency,[3],3.55 µM (active)
same,outcome,[4],inactive
same,Potency,[5],3.98 µM (active)
same,max response,[6],3.76% (inactive)
same,outcome,[7],inactive
same,outcome,[8],inactive
same,outcome,[9],inactive
same,outcome,[10],inactive
CCCCCCOC(=O)NC(=N)c1ccc(NCc2nc3cc(C(=O)N(CCC(=O)OCC)c4ccccn4)ccc3n2C)cc1,Z-AUC,[1],1.19 (inactive)
same,Z-AUC,[1]; [11],0.495
same,Z-AUC,[1]; measured here: PEO4 Z-AUC,0.615
O=[N+]([O-])c1ccc(O)c2ncccc12,Z-AUC,[1],-0.66 (inactive)
same,Z-AUC,[1]; [11],-0.828
same,Z-AUC,[1]; measured here: PEO4 Z-AUC,-1.06
O=C(Nc1ccc(S(=O)(=O)N2CCOCC2)cc1)c1cc(Cl)ccc1NS(=O)(=O)c1ccc(Cl)s1,Z-AUC,[1],1.19 (inactive)
same,Z-AUC,[1]; [11],0.998
same,Z-AUC,[1]; measured here: PEO4 Z-AUC,1.36
O=C(O)[C@H](O)[C@@H](O)[C@H](O[C@@H]1O[C@H](CO)[C@H](O)[C@H](O)[C@H]1O)[C@H](O)CO,Z-AUC,[1],0.899 (inactive)
same,Z-AUC,[1]; [11],1.15
same,Z-AUC,[1]; measured here: PEO4 Z-AUC,1.21
O=[N+]([O-])c1ccc(-c2nc(-c3ccc(F)cc3)c(-c3ccncc3)[nH]2)cc1,Z-AUC,[1],1.31 (inactive)
same,Z-AUC,[1]; [11],0.274
same,Z-AUC,[1]; measured here: PEO4 Z-AUC,0.382
O=[N+]([O-])c1cncn1CCN1CCOCC1,Z-AUC,[1],1.32 (inactive)
same,Z-AUC,[1]; [11],1.34
same,Z-AUC,[1]; measured here: PEO4 Z-AUC,1.02
CC1(C)O[C@@H]2C[C@H]3[C@@H]4C[C@H](F)C5=CC(=O)C=C[C@]5(C)[C@@]4(F)[C@@H](O)C[C@]3(C)[C@]2(C(=O)CO)O1,Z-AUC,[1],-1.1 (inactive)
same,Z-AUC,[1]; [11],0.399
same,Z-AUC,[1]; measured here: PEO4 Z-AUC,-0.582
O=C1NC(=O)/C(=C/c2ccc3c(c2)OC(F)(F)O3)S1,Z-AUC,[1],-0.958 (inactive)
same,Z-AUC,[1]; [11],-0.173
same,Z-AUC,[1]; measured here: PEO4 Z-AUC,-0.926
C[N+](C)(C)CCO,outcome,[2],inactive
same,Potency,[3],inactive
same,outcome,[4],inactive
same,Potency,[5],inactive
same,max response,[6],2.09% (inactive)
same,outcome,[7],inactive
same,outcome,[8],inactive
same,outcome,[9],inactive
same,outcome,[10],inactive
CNC[C@H](O)[C@@H](O)[C@H](O)[C@H](O)CO,Z-AUC,[1],-0.453 (inactive)
same,Z-AUC,[1]; [11],-0.0353
same,Z-AUC,[1]; measured here: PEO4 Z-AUC,0.238
CC1(C)O[C@@H]2C[C@H]3[C@@H]4CCC5=CC(=O)C=C[C@]5(C)[C@@]4(F)[C@@H](O)C[C@]3(C)[C@]2(C(=O)CO)O1,Z-AUC,[1],0.569 (inactive)
same,Z-AUC,[1]; [11],1.66
same,Z-AUC,[1]; measured here: PEO4 Z-AUC,0.813
O=C(O)C(=O)Nc1cccc(-c2nn[nH]n2)c1,Z-AUC,[1],0.0028 (inactive)
same,Z-AUC,[1]; [11],0.552
same,Z-AUC,[1]; measured here: PEO4 Z-AUC,0.459
CCOC(=O)O[C@]1(C(=O)OCCl)CC[C@H]2[C@@H]3CCC4=CC(=O)C=C[C@]4(C)[C@H]3[C@@H](O)C[C@@]21C,Z-AUC,[1],1.04 (inactive)
same,Z-AUC,[1]; [11],0.868
same,Z-AUC,[1]; measured here: PEO4 Z-AUC,1.23
COc1c(C)c2c(c(O)c1C/C=C(\C)CCC(=O)OCCN1CCOCC1)C(=O)OC2,Z-AUC,[1],0.671 (inactive)
same,Z-AUC,[1]; [11],0.614
same,Z-AUC,[1]; measured here: PEO4 Z-AUC,0.906
